# Reference: PubChem BioAssay (EPA / NIEHS)
# Inconclusive results are not listed. Activity calls are given as the source filed them. Rule for the calls: active = hit-call score of the fitted dose curve at least 0.9, where 1 is the maximum; inconclusive = response in the unintended direction; inactive = score below 0.9.
# Columns and labels:
# [1] = ACEA_ER_AUC_viability: ACEA Biosciences xCELLigence Real-Time Cell Analysis on Estrogen Receptor Agonism for Viability (AID 2283782);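 note: continuous compound exposure with impedance area under curve over 80 h; hit means loss of impedance signal meaning reduced cell growth or viability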
# Outline: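 T-47D human breast cells in phenol red-free RPMI1640 with 10% charcoal-stripped FBS were dosed with an 8-point 1:4 dilution series from 100 uM top final concentration, in duplicate. Impedance-based growth was followed for 80 h; AUC analysed versus DMSO.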
# AR (gene 367) [2] = biological target: AR (gene 367) (UniProt P10275); experiment: ACEA_AR_agonist_80hr: ACEA Biosciences xCELLigence Real-Time Cell Analysis on Androgen Receptor Agonism for Proliferation (AID 2283783);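 note: hits increase impedance growth signal above DMSO baseline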
# Outline: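 22Rv1 human prostate cancer cells were seeded after preconditioning in assay medium and monitored overnight, then dosed in an eight-point 1:4 dilution series from 100 uM (≤0.5% DMSO). Impedance-based growth was read at 80 h, gain-of-signal versus DMSO.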
# [3] = STM_H9_NormalizedViability: Cytotoxicity Assessment at 120 hours in the Stemina devTOX quickPredict H9 human embryonic stem cell (hESC)-based Assay (AID 2283784)
# Outline: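 Undifferentiated H9 hESCs kept pluripotent were exposed to compound, with media and chemical replaced every 24h. CellTiter-Fluor protease-substrate fluorescence was background-corrected and normalized per plate to the 0.1% DMSO vehicle; signal loss indicates reduced viability.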
# AR (gene 367) [4] = biological target: AR (gene 367) (UniProt P10275); experiment: ACEA_AR_antagonist_80hr: ACEA Biosciences xCELLigence Real-Time Cell Analysis on Androgen Receptor Antagonism for Proliferation (AID 2283787);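 note: hits lower the impedance growth signal relative to DMSO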
# Outline: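 Impedance readout (RT-CES), 80 h post-dose; loss-of-signal vs DMSO baseline. 22Rv1 cells in assay medium. Compounds: 8-pt 1:4 series, max 100 uM final, up to 0.5% DMSO; n = 2.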
# [5] = biological target: Estrogen receptor (Homo sapiens) (UniProt P03372); experiment: ATG_hERa_XSP1: Attagene TRANS-FACTORIAL Multi-Species (XSP1) HepG2 Assay for human Estrogen Receptor (ESR1) (AID 2283780)
# Outline: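 HepG2 cells transiently transfected with GAL4-UAS reporter units and chimeric NR-Gal4 constructs; 24 h after dosing, reporter mRNA quantified by RT-PCR and capillary electrophoresis. Medium contained 3 nM 6-alpha-fluorotestosterone; activity fitted as gain-of-signal versus DMSO.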
# [6] = test system: turtle Estrogen Receptor (ESR1), gene 101933533; experiment: ATG_trERa_XSP1: Attagene TRANS-FACTORIAL Multi-Species (XSP1) HepG2 Assay for turtle Estrogen Receptor (ESR1) (AID 2283781)
# Outline: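 HepG2 cells transiently transfected with GAL4-UAS reporter units and chimeric NR-Gal4 constructs, dosed for 24 h with 3 nM 6-alpha-fluorotestosterone present. Reporter mRNA was quantified by RT-PCR, fluorescent labelling and capillary electrophoresis, with gain of signal fitted relative to DMSO.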
# [7] = biological target: Estrogen receptor beta (Homo sapiens) (UniProt Q92731); experiment: ATG_hERb_XSP1: Attagene TRANS-FACTORIAL Multi-Species (XSP1) HepG2 Assay for human Estrogen Receptor (ESR2) (AID 2283788)
# Outline: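 Read-out: reporter mRNA induction by RT-PCR, HpaI digestion and capillary electrophoresis fluorescence, fitted in positive direction relative to DMSO baseline. Human liver HepG2 cells expressing ERβ-Gal4 fusion, dosed 24 h, medium containing 3 nM 6-alpha-fluorotestosterone.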
# [8] = ATG_M_06_XSP1: Attagene TRANS-FACTORIAL Multi-Species (XSP1) HepG2 Assay for M06 Transcription Factor (Internal Marker) (AID 2283790)
# Outline: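 Transfected HepG2 multi-reporter system treated 24 h in the presence of 3 nM 6-alpha-fluorotestosterone. The M06 internal marker transcript was quantified by RT-PCR with capillary electrophoresis as a background control, and gain of signal was scored versus DMSO.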
# [9] = ATG_M_61_XSP1: Attagene TRANS-FACTORIAL Multi-Species (XSP1) HepG2 Assay for M61 Transcription Factor (Internal Marker) (AID 2283797)
# Outline: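 HepG2 cells transiently transfected with multiplexed GAL4-driven reporter units, dosed 24 h with 3 nM 6-alpha-fluorotestosterone present. Reporter mRNA quantified by RT-PCR, 6-FAM labelling, HpaI digestion and capillary electrophoresis; internal-marker background control, gain of signal versus DMSO.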
# [10] = biological target: Peroxisome proliferator-activated receptor gamma (Homo sapiens) (UniProt P37231); experiment: ATG_hPPARg_XSP1: Attagene TRANS-FACTORIAL Multi-Species (XSP1) HepG2 Assay for human Peroxisome Proliferator-activated Receptor gamma (PPARg) (AID 2283800)
# Outline: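 HepG2 cells transiently transfected with GAL4-UAS reporter units carrying chimeric NR-Gal4 proteins; 3 nM 6-alpha-fluorotestosterone present. After 24 h dosing, reporter mRNA quantified by RT-PCR and capillary electrophoresis; gain of signal relative to DMSO.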
# [11] = test system: zebrafish Peroxisome Proliferator-activated Receptor gamma (PPARg), gene 557037; experiment: ATG_zfPPARg_XSP1: Attagene TRANS-FACTORIAL Multi-Species (XSP1) HepG2 Assay for zebrafish Peroxisome Proliferator-activated Receptor gamma (PPARg) (AID 2283801)
# Outline: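 HepG2 cells transiently transfected with GAL4-UAS reporter units including a zebrafish PPARg–GAL4 chimera, dosed 24 h with 3 nM 6-alpha-fluorotestosterone present. Reporter mRNA quantified by RT-PCR, FAM labelling, HpaI digestion and capillary electrophoresis; induction versus DMSO.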
# [12] = biological target: mouse Peroxisome Proliferator-activated Receptor gamma (PPARg), Pparg (gene 19016) (UniProt P37238); experiment: ATG_mPPARg_XSP1: Attagene TRANS-FACTORIAL Multi-Species (XSP1) HepG2 Assay for mouse Peroxisome Proliferator-activated Receptor gamma (PPARg) (AID 2283802)
# Outline: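 HepG2 cells transiently transfected with GAL4-UAS reporter units driven by mouse PPARg–GAL4 chimera; 3 nM 6-alpha-fluorotestosterone present. After 24 h dosing, reporter mRNA quantified by RT-PCR, fluorescent labelling and capillary electrophoresis; gain of signal versus DMSO.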
# [13] = biological target: Nuclear receptor subfamily 1 group I member 2 (Mus musculus) (UniProt O54915); experiment: ATG_mPXR_XSP1: Attagene TRANS-FACTORIAL Multi-Species (XSP1) HepG2 Assay for mouse Pregnane X Receptor (PXR) (AID 2283803)
# Outline: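 Transiently transfected HepG2 cells expressing a receptor-Gal4 chimera drive a GAL4-UAS reporter; 3 nM 6-alpha-fluorotestosterone included. Reporter mRNA read 24 h post-dose by RT-PCR and capillary electrophoresis; gain of signal relative to DMSO.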
# [14] = biological target: frog Thyroid hormone Receptor alpha (TRa), thra-a (gene 397942) (UniProt P15204); experiment: ATG_frTRa_XSP1: Attagene TRANS-FACTORIAL Multi-Species (XSP1) HepG2 Assay for frog Thyroid hormone Receptor alpha (TRa) (AID 2283804)
# Outline: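 HepG2 cells transiently transfected with frog TRa-GAL4 chimeric reporter units, dosed 24 hr with 3 nM 6-alpha-fluorotestosterone present; reporter mRNA quantified by RT-PCR, fluorescent labelling and capillary electrophoresis, gain of signal versus DMSO.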
# [15] = biological target: human Thyroid hormone Receptor alpha (TRa), THRA (gene 7067) (UniProt P10827); experiment: ATG_hTRa_XSP1: Attagene TRANS-FACTORIAL Multi-Species (XSP1) HepG2 Assay for human Thyroid hormone Receptor alpha (TRa) (AID 2283805)
# Outline: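 HepG2 cells transiently transfected with GAL4-UAS reporter units expressing chimeric NR-Gal4 proteins, dosed 24 hours with 3 nM 6-alpha-fluorotestosterone present. Reporter mRNA measured by RT-PCR and capillary electrophoresis; gain of signal fitted versus DMSO.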
# [16] = test system: turtle Thyroid Hormone Receptor, alpha (TRa), gene 101949057; experiment: ATG_trTRa_XSP1: Attagene TRANS-FACTORIAL Multi-Species (XSP1) HepG2 Assay for turtle Thyroid Hormone Receptor, alpha (TRa) (AID 2283806)
# Outline: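 HepG2 cells transiently transfected with GAL4-UAS reporter units and chimeric receptor-Gal4 constructs, with 3 nM 6-alpha-fluorotestosterone present. Reporter mRNA was quantified 24 h after dosing by RT-PCR, 6-FAM labelling and capillary electrophoresis; gain of signal versus DMSO.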
# Sequence of AR (gene 367) (P10275 whole entry, looked up): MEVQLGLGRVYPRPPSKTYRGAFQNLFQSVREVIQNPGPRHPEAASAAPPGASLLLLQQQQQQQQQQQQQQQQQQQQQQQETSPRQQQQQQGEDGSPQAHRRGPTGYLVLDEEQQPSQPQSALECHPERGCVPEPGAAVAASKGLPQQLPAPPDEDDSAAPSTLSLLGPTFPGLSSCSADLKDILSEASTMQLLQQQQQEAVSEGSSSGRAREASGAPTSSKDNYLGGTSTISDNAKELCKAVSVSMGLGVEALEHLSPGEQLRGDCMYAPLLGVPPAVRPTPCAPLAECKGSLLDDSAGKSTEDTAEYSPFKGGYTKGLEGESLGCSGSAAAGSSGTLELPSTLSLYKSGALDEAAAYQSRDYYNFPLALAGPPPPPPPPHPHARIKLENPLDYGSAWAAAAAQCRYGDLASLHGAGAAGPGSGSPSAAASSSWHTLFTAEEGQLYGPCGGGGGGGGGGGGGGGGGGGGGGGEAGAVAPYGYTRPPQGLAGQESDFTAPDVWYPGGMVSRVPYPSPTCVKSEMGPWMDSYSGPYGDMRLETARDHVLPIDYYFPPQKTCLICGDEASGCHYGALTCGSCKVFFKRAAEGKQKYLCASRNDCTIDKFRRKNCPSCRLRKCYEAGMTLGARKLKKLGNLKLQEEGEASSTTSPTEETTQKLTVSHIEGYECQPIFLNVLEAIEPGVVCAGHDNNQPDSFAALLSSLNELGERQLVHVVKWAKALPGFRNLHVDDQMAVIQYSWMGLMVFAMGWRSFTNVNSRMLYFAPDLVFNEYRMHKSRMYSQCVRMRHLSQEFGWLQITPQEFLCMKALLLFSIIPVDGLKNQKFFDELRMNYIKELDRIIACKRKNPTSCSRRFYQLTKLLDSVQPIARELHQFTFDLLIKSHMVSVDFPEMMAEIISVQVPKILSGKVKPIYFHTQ
# Sequence of Estrogen receptor (Homo sapiens) (P03372 whole entry, looked up, the tested form may be a part): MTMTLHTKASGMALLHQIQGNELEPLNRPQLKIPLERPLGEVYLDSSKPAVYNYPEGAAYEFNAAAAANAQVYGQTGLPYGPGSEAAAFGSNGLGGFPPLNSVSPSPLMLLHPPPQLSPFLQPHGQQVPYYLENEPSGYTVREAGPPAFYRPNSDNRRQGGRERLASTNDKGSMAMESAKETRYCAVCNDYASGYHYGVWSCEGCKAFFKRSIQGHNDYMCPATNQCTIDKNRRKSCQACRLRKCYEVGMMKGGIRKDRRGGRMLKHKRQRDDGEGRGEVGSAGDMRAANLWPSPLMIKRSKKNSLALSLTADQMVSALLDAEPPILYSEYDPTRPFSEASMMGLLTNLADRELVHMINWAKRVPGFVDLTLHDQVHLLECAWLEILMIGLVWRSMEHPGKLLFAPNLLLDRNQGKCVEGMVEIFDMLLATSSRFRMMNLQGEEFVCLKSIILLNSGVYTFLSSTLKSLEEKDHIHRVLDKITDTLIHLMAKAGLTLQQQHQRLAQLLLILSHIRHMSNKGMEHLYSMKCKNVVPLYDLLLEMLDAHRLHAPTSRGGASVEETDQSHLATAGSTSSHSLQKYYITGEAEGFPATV
# Sequence of mouse Peroxisome Proliferator-activated Receptor gamma (PPARg), Pparg (gene 19016) (P37238 whole entry, looked up, the tested form may be a part): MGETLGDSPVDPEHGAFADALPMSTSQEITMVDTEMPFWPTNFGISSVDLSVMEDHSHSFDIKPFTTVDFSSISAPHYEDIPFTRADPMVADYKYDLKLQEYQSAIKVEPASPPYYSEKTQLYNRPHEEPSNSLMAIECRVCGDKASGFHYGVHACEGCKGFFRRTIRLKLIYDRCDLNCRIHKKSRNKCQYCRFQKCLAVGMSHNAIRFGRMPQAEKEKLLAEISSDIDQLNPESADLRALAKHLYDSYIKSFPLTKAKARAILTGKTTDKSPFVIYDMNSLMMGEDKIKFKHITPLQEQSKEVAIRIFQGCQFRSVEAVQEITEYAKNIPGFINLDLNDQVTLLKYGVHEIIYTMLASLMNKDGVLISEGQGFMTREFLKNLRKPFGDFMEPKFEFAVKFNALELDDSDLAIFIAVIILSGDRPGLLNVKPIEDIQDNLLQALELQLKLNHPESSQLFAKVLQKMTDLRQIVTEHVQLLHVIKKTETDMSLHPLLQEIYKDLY
# Sequence of Nuclear receptor subfamily 1 group I member 2 (Mus musculus) (O54915 whole entry, looked up, the tested form may be a part): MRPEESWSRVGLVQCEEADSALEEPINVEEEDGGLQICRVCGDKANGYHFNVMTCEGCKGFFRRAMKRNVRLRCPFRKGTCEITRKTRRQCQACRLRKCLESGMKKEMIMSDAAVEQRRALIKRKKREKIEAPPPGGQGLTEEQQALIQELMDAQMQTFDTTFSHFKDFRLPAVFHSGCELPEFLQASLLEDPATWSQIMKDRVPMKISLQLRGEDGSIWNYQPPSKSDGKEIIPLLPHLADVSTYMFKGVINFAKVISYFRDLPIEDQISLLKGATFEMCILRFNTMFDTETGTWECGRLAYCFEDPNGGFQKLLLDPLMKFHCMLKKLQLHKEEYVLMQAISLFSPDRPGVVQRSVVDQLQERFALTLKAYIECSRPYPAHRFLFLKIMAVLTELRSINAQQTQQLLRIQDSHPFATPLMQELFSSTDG
# Sequence of Peroxisome proliferator-activated receptor gamma (Homo sapiens) (P37231 whole entry, looked up, the tested form may be a part): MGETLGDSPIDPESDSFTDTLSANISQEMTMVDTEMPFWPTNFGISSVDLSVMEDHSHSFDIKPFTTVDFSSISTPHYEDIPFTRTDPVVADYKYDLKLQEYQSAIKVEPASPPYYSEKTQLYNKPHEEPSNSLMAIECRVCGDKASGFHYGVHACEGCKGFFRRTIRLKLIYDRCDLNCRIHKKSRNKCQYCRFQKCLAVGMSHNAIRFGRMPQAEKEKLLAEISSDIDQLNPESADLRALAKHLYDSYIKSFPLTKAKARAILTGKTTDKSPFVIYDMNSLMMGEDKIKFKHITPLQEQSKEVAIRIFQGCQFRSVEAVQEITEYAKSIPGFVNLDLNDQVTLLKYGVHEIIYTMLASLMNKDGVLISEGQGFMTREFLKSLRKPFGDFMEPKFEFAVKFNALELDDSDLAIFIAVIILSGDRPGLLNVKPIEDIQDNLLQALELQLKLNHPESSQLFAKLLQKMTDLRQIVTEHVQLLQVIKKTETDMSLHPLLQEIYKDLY
# Sequence of Estrogen receptor beta (Homo sapiens) (Q92731 whole entry, looked up, the tested form may be a part): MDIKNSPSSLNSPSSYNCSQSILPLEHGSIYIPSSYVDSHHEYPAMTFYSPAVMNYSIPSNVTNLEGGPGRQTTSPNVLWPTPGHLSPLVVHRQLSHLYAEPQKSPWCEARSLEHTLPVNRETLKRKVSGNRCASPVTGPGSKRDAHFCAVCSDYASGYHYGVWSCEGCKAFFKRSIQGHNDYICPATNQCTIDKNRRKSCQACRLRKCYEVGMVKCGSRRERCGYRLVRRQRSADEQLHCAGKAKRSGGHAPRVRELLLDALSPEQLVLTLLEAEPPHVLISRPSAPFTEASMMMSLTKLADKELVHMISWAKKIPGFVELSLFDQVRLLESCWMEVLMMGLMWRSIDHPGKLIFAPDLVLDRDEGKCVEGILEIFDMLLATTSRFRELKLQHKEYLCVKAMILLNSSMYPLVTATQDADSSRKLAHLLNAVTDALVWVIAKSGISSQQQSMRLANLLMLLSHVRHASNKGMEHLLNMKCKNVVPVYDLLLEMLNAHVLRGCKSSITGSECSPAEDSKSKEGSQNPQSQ
# Sequence of human Thyroid hormone Receptor alpha (TRa), THRA (gene 7067) (P10827 whole entry, looked up, the tested form may be a part): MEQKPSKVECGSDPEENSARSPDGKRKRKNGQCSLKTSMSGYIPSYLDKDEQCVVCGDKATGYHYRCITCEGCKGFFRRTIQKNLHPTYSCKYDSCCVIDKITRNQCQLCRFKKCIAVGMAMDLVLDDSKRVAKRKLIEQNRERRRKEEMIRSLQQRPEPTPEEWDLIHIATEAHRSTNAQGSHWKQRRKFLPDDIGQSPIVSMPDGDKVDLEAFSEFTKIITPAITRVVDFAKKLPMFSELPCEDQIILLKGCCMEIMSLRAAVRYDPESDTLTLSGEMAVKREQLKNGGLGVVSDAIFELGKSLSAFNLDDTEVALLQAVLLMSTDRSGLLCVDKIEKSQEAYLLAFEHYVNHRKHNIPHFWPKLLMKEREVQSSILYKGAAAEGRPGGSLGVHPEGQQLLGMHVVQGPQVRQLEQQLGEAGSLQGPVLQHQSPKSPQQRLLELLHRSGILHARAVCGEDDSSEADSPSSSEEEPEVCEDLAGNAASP
# Sequence of frog Thyroid hormone Receptor alpha (TRa), thra-a (gene 397942) (P15204 whole entry, looked up, the tested form may be a part): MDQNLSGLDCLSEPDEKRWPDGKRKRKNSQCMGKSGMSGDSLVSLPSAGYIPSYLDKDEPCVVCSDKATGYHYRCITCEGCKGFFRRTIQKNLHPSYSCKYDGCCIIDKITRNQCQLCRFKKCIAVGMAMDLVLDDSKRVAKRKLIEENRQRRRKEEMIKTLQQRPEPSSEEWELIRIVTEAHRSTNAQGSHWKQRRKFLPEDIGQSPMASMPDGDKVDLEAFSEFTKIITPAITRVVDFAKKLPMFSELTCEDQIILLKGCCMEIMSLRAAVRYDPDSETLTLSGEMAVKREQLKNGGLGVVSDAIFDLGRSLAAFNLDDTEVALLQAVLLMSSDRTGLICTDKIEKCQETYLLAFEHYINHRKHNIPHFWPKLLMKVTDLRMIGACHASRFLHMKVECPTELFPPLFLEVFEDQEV
structure (smiles),measurement,setting,value
Cc1ccc(N=CN(C)C=Nc2ccc(C)cc2C)c(C)c1,AC50,[1],50 µM (active)
CCN(CC)c1nc(C)cc(OP(=S)(OC)OC)n1,outcome,[1],inactive
CCCCC(O)(Cn1cncn1)c1ccc(Cl)cc1Cl (stereo not given),AC50,[1],75.5 µM (active)
same,outcome,AR (gene 367) [2],inactive
same,AC50,[3],78.3 µM (active)
same,AC50,AR (gene 367) [4],57.3 µM (active)
COCc1cnc(C2=NC(C)(C(C)C)C(=O)N2)c(C(=O)O)c1 (stereo not given),outcome,[1],inactive
same,outcome,AR (gene 367) [2],inactive
same,outcome,[3],inactive
CCCCOCN(C(=O)CCl)c1c(CC)cccc1CC,AC50,[1],87.6 µM (active)
same,AC50,AR (gene 367) [2],10.5 µM (active)
same,AC50,AR (gene 367) [4],75.7 µM (active)
CCSC(=O)N1CCCCCC1,outcome,[1],inactive
CC(C)Oc1cccc(NC(=O)c2ccccc2C(F)(F)F)c1,outcome,[1],inactive
COC(=O)NS(=O)(=O)c1ccc(N)cc1,outcome,[1],inactive
CC1(C)C(C(=O)OC(C#N)c2cccc(Oc3ccccc3)c2)C1(C)C (stereo not given),AC50,[1],89.4 µM (active)
CCN(CC)C(=O)C(C)Oc1cccc2ccccc12 (stereo not given),outcome,[5],inactive
same,AC50,[6],5.99 µM (active)
same,outcome,[3],inactive
same,AC50,[7],100 µM (active)
same,outcome,[8],inactive
same,outcome,[9],inactive
same,AC50,[10],48.4 µM (active)
same,outcome,[11],inactive
same,AC50,[12],20.7 µM (active)
same,AC50,[13],1.27 µM (active)
same,outcome,[14],inactive
same,outcome,[15],inactive
same,outcome,[16],inactive
OC(c1ccc(Cl)cc1)(c1ccc(Cl)cc1)C(Cl)(Cl)Cl,AC50,[1],26.4 µM (active)
